Screening results as filed in PubChem BioAssay.
Shown are actives, neighbours in structure and some others; about 3% of the full set was active somewhere.
SENP6 block – inhibitors of human SENP6 protease; Q9GZR1; AID 2599; inhibition, % at 10 µM; Recombinant SENP6 catalytic domain, aminoluciferin luminescence; 330,000 compounds, 1.8% hits;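 active = inhibition above about 50% at the single tested dose, limit read from the data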
Target sequence (Q9GZR1 628-1112 limits assumed): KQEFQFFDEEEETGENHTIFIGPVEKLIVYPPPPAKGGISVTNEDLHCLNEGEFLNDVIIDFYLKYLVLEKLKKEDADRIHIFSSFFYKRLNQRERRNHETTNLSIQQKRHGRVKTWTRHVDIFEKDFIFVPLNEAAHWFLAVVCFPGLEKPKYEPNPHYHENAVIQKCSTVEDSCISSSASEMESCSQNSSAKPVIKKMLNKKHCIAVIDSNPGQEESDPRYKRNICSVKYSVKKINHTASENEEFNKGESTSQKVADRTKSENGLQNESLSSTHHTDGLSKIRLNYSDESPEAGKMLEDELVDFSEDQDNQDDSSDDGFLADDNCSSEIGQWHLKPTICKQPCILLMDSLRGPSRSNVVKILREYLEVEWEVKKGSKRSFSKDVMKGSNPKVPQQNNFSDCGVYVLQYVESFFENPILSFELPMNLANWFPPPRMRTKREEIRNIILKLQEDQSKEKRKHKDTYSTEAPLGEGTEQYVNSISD
SENP7 inh – SENP7 protease inhibition; recombinant SENP7, Z-RLRGG-aminoluciferin luminescence, 40 min; 330,000 compounds, 1.5% hits; inhibition, % at 5 µM; Q9BQF6; AID 434973;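 active = inhibition above about 50% at the single test dose, limit read from the data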
PPC-1+TRAIL kill – PPC-1 cancer cell killing with TRAIL present | PPC-1 cells + TRAIL, ATPLite viability luminescence | 220,000 compounds, 0.41% hits | cell killing (% activity), % at 4 µM or 5 µM | AID 1443;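 active = cell killing above 50% in the first pass at 4 µM, then a duplicate retest at 5 µM averaging 50% or more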
C8 TRAIL sens – sensitizes caspase-8 expressing cells to TRAIL. NB7+C8 cells + TRAIL, ATPlite viability luminescence. inhibition (viability loss, TRAIL sensitization), % at 10 µM. 360,000 compounds, 1% hits;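 active = compounds causing at least 50% loss of cell viability in the single-dose screen, relative to plate controls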
SENP8 block-1 – blocks the human protease SENP8. Q96LD8. purified SENP8, Z-RLRGG-aminoluciferin cleavage, luminescence. inhibition, % at 10 µM. 330,000 compounds, 1.2% hits. AID 2540; in the data active = inhibition above about 50%
Target sequence (Q96LD8 whole entry, looked up): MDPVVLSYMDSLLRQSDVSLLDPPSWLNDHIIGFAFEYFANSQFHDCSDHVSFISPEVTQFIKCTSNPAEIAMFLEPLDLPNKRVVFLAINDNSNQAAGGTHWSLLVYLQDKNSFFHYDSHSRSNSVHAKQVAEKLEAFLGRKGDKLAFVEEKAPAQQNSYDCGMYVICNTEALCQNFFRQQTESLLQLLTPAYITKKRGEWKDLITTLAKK
SENP8 block-2 – inhibitors of human SENP8 protease. Q96LD8. inhibition, % at 20 µM. recombinant SENP8, Nedd8 substrate fluorescence. AID 602440. 360,000 compounds, 0.64% hits; in the data active = inhibition mostly above about 40%, no sharp cut-off; inactive = mostly below about 27%
SENP8 conf – human SENP8 inhibition, confirmed. shares compounds with SENP7 inh. Recombinant SENP8, Z-RLRGG-aminoluciferin luminescence, 60 min. inhibition, % at 12.5 µM. 6,200 compounds, 40% hits. AID 488912;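 active = mean inhibition across replicates above about 50%, limit read from the data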
SENP6 conf – human SENP6 inhibition, confirmed; 6,200 compounds, 58% hits; shares compounds with SENP7 inh; inhibition, % at 12.5 µM; AID 488915; recombinant SENP6, Z-RLRGG-aminoluciferin luminescence
SENP7 conf – human SENP7 inhibition, confirmed | inhibition, % at 12.5 µM | recombinant SENP7, Z-RLRGG-aminoluciferin luminescence, 40 min | AID 488917 | 6,200 compounds, 69% hits | shares compounds with SENP7 inh
Casp3 SENP sel – caspase-3 inhibition (SENP selectivity assay); shares compounds with SENP7 inh; purified caspase-3, Z-DEVD-aminoluciferin luminescence, 60 min; inhibition, % at 12.5 µM; 6,200 compounds, 60% hits; AID 488918;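 active = mean inhibition above about 50%, limit read from the data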
SENP luc ctr – counter-screen for SENP inhibitors: luminescence interference; shares compounds with SENP7 inh; Pre-incubated SENP8/Z-RLRGG-aminoluciferin, luciferase luminescence interference; inhibition, % at 12.5 µM; 6,200 compounds, 39% hits; AID 488919;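 active = mean inhibition above about 50% when retested at one dose, limit read from the data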
Of the large screens only hits and unclear results are named; the others gave an inactive call (follow-up assays come after a bar, where shown); ! = a repeat was not active.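 Rule for the calls, unless noted: active = mean inhibition above about 50% in the one-dose retest (limit read from the data); inactive = the rest.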

CS(=O)(=O)N1CCN(c2ccccc2NC(=O)Nc2cccc(Cl)c2)CC1	none (no result: PPC-1+TRAIL kill)
Cc1sc2nc(-c3ccccc3)oc(=O)c2c1C	SENP7 inh 91.5, SENP8 block-1 75.6 | SENP8 conf 62.4 | SENP6 conf 62.7 | SENP7 conf 64.4 | Casp3 SENP sel 68.9 | SENP luc ctr inactive
Cc1cc2nc(-c3ccc[nH]c3=O)[nH]c2cc1C	SENP6 block 95, SENP7 inh 97, C8 TRAIL sens 90, SENP8 block-1 92 (no result: PPC-1+TRAIL kill) | SENP8 conf 96 | SENP6 conf 97 | SENP7 conf 102 | Casp3 SENP sel 98 | SENP luc ctr 82
c1ccc(COc2ccc(OCCCn3cncn3)cc2)cc1	SENP6 block 73.4, SENP7 inh 77.1, SENP8 block-1 51.5 | SENP8 conf 74.5 | SENP6 conf 73.3 | SENP7 conf 89.0 | Casp3 SENP sel 77.2 | SENP luc ctr 74.3
CCOc1ccc(C(=O)COC(=O)CC)cc1	none
Cc1ccc(C(=O)Nc2cccc(-c3ccc(N4CCOCC4)nn3)c2)cc1[N+](=O)[O-]	SENP6 block 66.9, SENP7 inh 62.9, SENP8 block-1 50.4 (no result: PPC-1+TRAIL kill) | SENP8 conf inactive | SENP6 conf inactive | SENP7 conf inactive | Casp3 SENP sel inactive | SENP luc ctr inactive
CCC12C(=Nc3c(Cl)cccc31)C[C@@H]1CCN3C(=O)CCC[C@H]2[C@H]13 (stereo partly specified)	none (no result: SENP6 block, SENP7 inh, PPC-1+TRAIL kill, SENP8 block-1)
Cc1ccccc1-c1cn(-c2ccccc2)c(=S)[nH]1	none (no result: PPC-1+TRAIL kill)
COc1cccc(C(=O)Nc2ccc3c(c2)C(=O)NC3=O)c1	SENP6 block 58, SENP7 inh 55, SENP8 block-1 51 (no result: PPC-1+TRAIL kill) | SENP8 conf inactive | SENP6 conf inactive | SENP7 conf inactive | Casp3 SENP sel inactive | SENP luc ctr inactive
O=c1oc(-c2ccco2)nc2sc3c(c12)CCCC3	SENP6 block 72.0 | SENP8 conf 65.7 | SENP6 conf 54.1 | SENP7 conf 51.9 | Casp3 SENP sel inactive | SENP luc ctr inactive
CCSc1nsc(NC(=O)Nc2ccccc2F)n1	SENP6 block 65.2 (no result: PPC-1+TRAIL kill) | SENP8 conf inactive | SENP6 conf inactive | SENP7 conf 79.4 | Casp3 SENP sel inactive | SENP luc ctr inactive
Cc1ccc(C=C2C(=O)c3ccccc3C2=O)s1	SENP6 block 70, SENP7 inh 92, SENP8 block-1 81 | SENP8 conf 68 | SENP6 conf 94 | SENP7 conf 99 | Casp3 SENP sel 88 | SENP luc ctr inactive
CN(CCC#N)c1ccc(/C=C(\C#N)c2ccccn2)cc1	SENP6 block 76, C8 TRAIL sens 84, SENP8 block-1 80 | SENP8 conf 91 | SENP6 conf 92 | SENP7 conf 99 | Casp3 SENP sel 89 | SENP luc ctr 92
Cc1cccc(NC(=O)c2nc[nH]c2C(=O)NCCCCCNC(=O)OC(C)(C)C)c1	none (no result: PPC-1+TRAIL kill)
COc1ccc(OC)c(-n2nnnc2SCC(=O)Nc2ccc(C(=O)N3CCCCC3)cc2)c1	SENP7 inh 57.2 | SENP8 conf inactive | SENP6 conf inactive | SENP7 conf inactive | Casp3 SENP sel inactive | SENP luc ctr inactive
O=[N+]([O-])c1ccc(S(=O)(=O)Nc2ccc(-c3ccc(N4CCOCC4)nn3)cc2)cc1	none (no result: PPC-1+TRAIL kill)
O=C1/C(=C\c2cccnc2)Sc2ccccc21	none
COc1ccc(C)cc1Nc1n[n+](-c2ccccc2)c(-c2ccc(SC)cc2)s1	SENP6 block 68.9, SENP8 block-1 60.2 (no result: PPC-1+TRAIL kill) | SENP8 conf inactive | SENP6 conf 66.3 | SENP7 conf 89.0 | Casp3 SENP sel 77.9 | SENP luc ctr 70.3
COc1c(Br)cc(Br)cc1C(=O)Nc1ccccc1N1CCCC1	none (no result: PPC-1+TRAIL kill)
CCN(CC)CCN1C(=O)Cn2c(C)c(C)c3cccc1c32	SENP7 inh 58.2! | SENP8 conf inactive | SENP6 conf inactive | SENP7 conf inactive | Casp3 SENP sel inactive | SENP luc ctr inactive
Cc1ccccc1OCCC(=O)OCC(=O)NC1CCS(=O)(=O)C1 (stereo unspecified)	none (no result: PPC-1+TRAIL kill)
O=C(O)c1ccc(N/N=C/c2cccc(C(F)(F)F)c2)cc1	SENP6 block 74, SENP8 block-1 66 (no result: PPC-1+TRAIL kill) | SENP8 conf 80 | SENP6 conf 70 | SENP7 conf 95 | Casp3 SENP sel inactive | SENP luc ctr 90
CS(=O)(=O)Nc1ccc(C(=O)Nc2ccc3ccccc3c2)cc1	SENP7 inh 58 (no result: PPC-1+TRAIL kill) | SENP8 conf inactive | SENP6 conf inactive | SENP7 conf 65 | Casp3 SENP sel inactive | SENP luc ctr inactive
O=C(NCC1CC1)c1ccc2c3n(nc2c1)-c1ccc(Cl)cc1CO3	none (no result: PPC-1+TRAIL kill)
CCCCCCC(NC(=O)c1ccc(C)cc1)C(=O)O (stereo unspecified)	none (no result: SENP6 block, PPC-1+TRAIL kill, SENP8 block-1)
CN(c1ccccc1)S(=O)(=O)c1ccc(NC(=O)c2ccccc2)cc1	none
O=C(Nc1ccc2c(c1)OCO2)c1ccccn1	SENP6 block 66, SENP7 inh 57, SENP8 block-1 53 (no result: PPC-1+TRAIL kill) | SENP8 conf 71 | SENP6 conf 71 | SENP7 conf 88 | Casp3 SENP sel 89 | SENP luc ctr 73
N#Cc1c(/N=C/c2cccs2)sc2c1CCC2	SENP6 block 64.6, SENP7 inh 94.9, SENP8 block-1 79.2 | SENP8 conf inactive | SENP6 conf inactive | SENP7 conf inactive | Casp3 SENP sel inactive | SENP luc ctr inactive
Nc1ccc2c(c1)C(=O)c1ccccc1C2=O	SENP6 block 52.5 (no result: PPC-1+TRAIL kill) | SENP8 conf 55.3 | SENP6 conf 50.4 | SENP7 conf 80.0 | Casp3 SENP sel 54.0 | SENP luc ctr inactive
COC(=O)c1sc(NC(=S)NC(=O)c2ccccc2)nc1C	none
Cc1ccc(NC(=O)CN2C(=O)S/C(=C\c3ccc(-c4cccc(C(=O)O)c4C)o3)C2=O)cc1C	none (no result: SENP6 block, SENP7 inh, SENP8 block-1)
O=[N+]([O-])c1cccnc1NCCNc1ncc(C(F)(F)F)cc1Cl	SENP6 block 67, SENP7 inh 58 | SENP8 conf 60 | SENP6 conf 56 | SENP7 conf 83 | Casp3 SENP sel inactive | SENP luc ctr inactive
COc1nc(SCC(=O)Nc2ccccc2Cl)nc(N(C)C)n1	SENP6 block 85 | SENP8 conf inactive | SENP6 conf inactive | SENP7 conf inactive | Casp3 SENP sel inactive | SENP luc ctr inactive
CC(C)(C)C(=O)CSc1nc2c(c(-c3cccs3)c1C#N)CCC2	none
C=CCSc1nnc(NC(=O)c2ccc3c(c2)OCCO3)s1	none (no result: SENP6 block, SENP7 inh, PPC-1+TRAIL kill, SENP8 block-1)
C[C@H](CO)N1C[C@H](C)[C@H](CN(C)Cc2ccc(Oc3ccccc3)cc2)Oc2cc(Br)ccc2S1(=O)=O	none (no result: SENP6 block, SENP7 inh, PPC-1+TRAIL kill, SENP8 block-1)
